Measured values: PubChem BioAssay (NCI)
Compounds without any hit were thinned out: in the full panel of roughly 79,000, 15% have a hit. Calls of active or inactive are those of the source. Rule as the data show it: active = growth inhibition above about 70%; inactive = the rest.

Legend:
[1] = NCI Yeast Anticancer Drug Screen. Data for the rad52 strain (AID 147);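 also: 0% = growth of vehicle-treated control cultures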; details: S. cerevisiae rad52 mutant growth inhibition, stronger effect = higher value
In short: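 Vehicle-treated cultures served as the reference for growth inhibition of compound-exposed yeast bearing a DNA repair mutation.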

[2] = NCI Yeast Anticancer Drug Screen. Data for the wt1 strain (AID 149);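 also: 0% = growth of vehicle-treated wt1 cultures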; details: S. cerevisiae wt1 strain (SPY 50644) growth inhibition, stronger effect = higher value
In short: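 Compounds are added to wt1 yeast cultures. Growth is then measured. Inhibition is expressed relative to vehicle-treated controls.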

[3] = NCI Yeast Anticancer Drug Screen. Data for the rad50EPP+ strain (AID 151);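 also: 0% = growth of vehicle-treated control cultures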; details: S. cerevisiae rad50 mutant strain, stronger effect = higher value
In short: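 In this screen, rad50EPP+ yeast were exposed to compounds. Growth inhibition was scored against vehicle-treated controls.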

[4] = NCI Yeast Anticancer Drug Screen. Data for the mgt1 strain (AID 153); details: S. cerevisiae mgt1 mutant growth inhibition, stronger effect = higher value
In short: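 mgt1 strain exposed; growth vs vehicle control recorded as inhibition.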

[5] = NCI Yeast Anticancer Drug Screen. Data for the rad50 strain (AID 155);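 also: 0% = growth of vehicle-only cultures of the same strain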; details: S. cerevisiae rad50 strain growth inhibition, stronger effect = higher value
In short: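 Inhibition values express reduced yeast growth in compound-treated cultures relative to vehicle-treated controls.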

[6] = NCI Yeast Anticancer Drug Screen. Data for the mec2-1 strain (AID 157); details: S. cerevisiae mec2-1 strain, stronger effect = higher value
In short: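 Vehicle-treated cultures served as reference for growth inhibition of compound-exposed mec2-1 yeast.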

[7] = NCI Yeast Anticancer Drug Screen. Data for the rad14 strain (AID 159);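 also: 0% = growth of vehicle-treated control cultures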; details: S. cerevisiae rad14 strain growth inhibition, stronger effect = higher value
In short: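 A mutant yeast strain defective in DNA damage repair is treated with compound; inhibition of its growth is scored against untreated, vehicle-exposed cultures.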

[8] = NCI Yeast Anticancer Drug Screen. Data for the sgs1 mgt1 strain (AID 161);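 also: 0% = growth of cultures given vehicle only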; details: S. cerevisiae sgs1 mgt1 strain, stronger effect = higher value
In short: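 Genetically altered yeast, compound exposure, growth inhibition relative to vehicle.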

[9] = NCI Yeast Anticancer Drug Screen. Data for the CLN2oe strain (AID 163);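 also: 0% = growth of vehicle-only control cultures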; details: S. cerevisiae CLN2oe strain, stronger effect = higher value
In short: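 Inhibition relative to vehicle-treated yeast is reported. Cells: strain with genetic alteration in cell-cycle control, grown with compound.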

[10] = NCI Yeast Anticancer Drug Screen. Data for the cln2 rad14 strain (AID 165);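 also: 0% = growth equal to vehicle treated cultures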; details: S. cerevisiae cln2 rad14 strain, stronger effect = higher value
In short: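 Each compound was tested on cln2 rad14 yeast. Inhibition of growth was calculated against vehicle-exposed controls.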

[11] = NCI Yeast Anticancer Drug Screen. Data for the bub3 strain (AID 167); details: S. cerevisiae bub3 mutant strain, stronger effect = higher value
In short: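 Steps: expose the mutant yeast strain to compound; grow alongside vehicle-treated cultures; measure growth; express inhibition against the vehicle cultures.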

[12] = NCI Yeast Anticancer Drug Screen. Data for the wt2 strain (AID 169);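 also: 0% = growth of vehicle-treated yeast cultures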; details: S. cerevisiae wt2 strain growth inhibition, stronger effect = higher value
In short: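 Inhibition of yeast growth was determined after compound treatment, normalised to controls receiving only vehicle.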

[13] = NCI Yeast Anticancer Drug Screen. Data for the mlh1 strain (AID 171);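 also: 0% = growth of vehicle-treated control cultures of the same strain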; details: S. cerevisiae mlh1 strain growth inhibition, stronger effect = higher value
In short: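 Vehicle-normalised growth inhibition of a repair- or checkpoint-altered yeast strain following compound treatment.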

[14] = NCI Yeast Anticancer Drug Screen. Data for the sgs1 strain (AID 173);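 also: 0% = growth of vehicle-only control cultures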; details: S. cerevisiae sgs1 mutant, stronger effect = higher value
In short: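 Screen format: yeast with repair or checkpoint alterations, compound exposure, growth read relative to vehicle.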

[15] = NCI Yeast Anticancer Drug Screen. Data for the mlh1 rad18 strain (AID 175); details: S. cerevisiae mlh1 rad18 strain growth inhibition, stronger effect = higher value
In short: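 Vehicle-treated cultures served as the reference for growth inhibition in a yeast strain carrying DNA damage repair alterations exposed to each compound.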

[16] = NCI Yeast Anticancer Drug Screen. Data for the rad18 strain (AID 177); details: S. cerevisiae rad18 mutant growth inhibition, stronger effect = higher value
In short: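 Test articles were incubated with altered yeast defective in DNA damage repair. Results are given as inhibition of growth versus vehicle.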

[17] = at 5.0 µM (retest, dose inferred, filed as 0.5)
[18] = at 50.0 µM (retest, dose inferred, filed as 5.0)

Measured: growth inhibition

c1ccc(CCN2CCc3ccccc3C2)cc1
active: [11]; [18] 74% | [15]; [18] 71%
inactive: [1]; at 1.2 µM -1% | [1]; at 3.7 µM 0% | [1]; at 11.0 µM 10% | [1]; at 33.0 µM 12% | [1]; at 100.0 µM 19% | [2]; at 1.2 µM -1% | [2]; at 3.7 µM 4% | [2]; at 11.0 µM 4% | [2]; at 33.0 µM 6% | [2]; at 100.0 µM 4% | [3]; at 1.2 µM -3% | [3]; at 3.7 µM -3% | [3]; at 11.0 µM -1% | [3]; at 33.0 µM -4% | [3]; at 100.0 µM 0% | [4]; at 1.2 µM -2% | [4]; at 3.7 µM -3% | [4]; at 11.0 µM 4% | [4]; at 33.0 µM 6% | [4]; at 100.0 µM 16% | [5]; at 1.2 µM 1% | [5]; at 3.7 µM 2% | [5]; [17] -9% | [5]; at 11.0 µM 3% | [5]; at 33.0 µM 8% | [5]; [18] 49% | [5]; at 50.0 µM 43.9% | [5]; at 100.0 µM 10% | [6]; at 1.2 µM -3% | [6]; at 3.7 µM 1% | [6]; [17] -10% | [6]; at 11.0 µM 6% | [6]; at 33.0 µM 8% | [6]; [18] 1% | [6]; at 50.0 µM 12.8% | [6]; at 100.0 µM 8% | [7]; at 1.2 µM 2% | [7]; at 3.7 µM 10% | [7]; at 11.0 µM 24% | [7]; at 33.0 µM 33% | [7]; at 100.0 µM 29% | [8]; [17] -5% | [8]; [18] 49% | [8]; at 50.0 µM 49.8% | [9]; at 1.2 µM -3% | [9]; at 3.7 µM -9% | [9]; at 11.0 µM 12% | [9]; at 33.0 µM 28% | [9]; at 100.0 µM 41% | [10]; [17] -6% | [10]; [18] 21% | [10]; at 50.0 µM 33.7% | [11]; at 1.2 µM -1% | [11]; at 3.7 µM -1% | [11]; [17] 24% | [11]; at 11.0 µM 7% | [11]; at 33.0 µM 21% | [11]; at 50.0 µM 56.8% | [11]; at 100.0 µM 40% | [12]; at 1.2 µM -1% | [12]; at 3.7 µM 1% | [12]; at 11.0 µM 4% | [12]; at 33.0 µM 8% | [12]; at 100.0 µM 8% | [13]; at 1.2 µM -2% | [13]; at 3.7 µM 1% | [13]; at 11.0 µM 4% | [13]; at 33.0 µM 11% | [13]; at 100.0 µM 11% | [14]; at 1.2 µM -1% | [14]; at 3.7 µM 0% | [14]; at 11.0 µM 6% | [14]; at 33.0 µM 18% | [14]; at 100.0 µM 17% | [15]; [17] 11% | [15]; at 50.0 µM 21.9% | [16]; at 1.2 µM 0% | [16]; at 3.7 µM 1% | [16]; at 11.0 µM 8% | [16]; at 33.0 µM 13% | [16]; at 100.0 µM 10%

COc1nc2c(c(=O)n1C)N=C(c1ccccc1)[C@H](C(CC(=O)c1ccccc1)c1ccccc1)C(c1ccccc1)N2 (stereo partly specified)
inactive: [1]; at 1.2 µM -2% | [1]; at 3.7 µM 13% | [1]; at 11.0 µM 34% | [1]; at 33.0 µM 31% | [1]; at 100.0 µM 60% | [2]; at 1.2 µM -27% | [2]; at 3.7 µM -20% | [2]; at 11.0 µM -19% | [2]; at 33.0 µM 6% | [2]; at 100.0 µM 46% | [3]; at 1.2 µM -16% | [3]; at 3.7 µM -30% | [3]; at 11.0 µM -46% | [3]; at 33.0 µM -17% | [3]; at 100.0 µM -35% | [4]; at 1.2 µM -53% | [4]; at 3.7 µM -38% | [4]; at 11.0 µM -9% | [4]; at 33.0 µM 34% | [4]; at 100.0 µM 60% | [5]; at 1.2 µM 6% | [5]; at 3.7 µM 3% | [5]; [17] 65% | [5]; at 11.0 µM 5% | [5]; at 33.0 µM 21% | [5]; at 50.0 µM 52.4% | [5]; at 100.0 µM 55% | [6]; at 1.2 µM -16% | [6]; at 3.7 µM -9% | [6]; [17] 13% | [6]; at 11.0 µM -8% | [6]; at 33.0 µM -4% | [6]; at 50.0 µM 61.5% | [6]; at 100.0 µM 34% | [7]; at 1.2 µM -1% | [7]; at 3.7 µM -10% | [7]; at 11.0 µM -1% | [7]; at 33.0 µM 31% | [7]; at 100.0 µM 57% | [8]; [17] -14% | [8]; [18] 35% | [8]; at 50.0 µM 53.7% | [9]; at 1.2 µM 10% | [9]; at 3.7 µM 1% | [9]; at 11.0 µM 4% | [9]; at 33.0 µM 13% | [9]; at 100.0 µM 43% | [10]; [17] 2% | [10]; [18] -15% | [10]; at 50.0 µM 7.8% | [11]; at 1.2 µM -11% | [11]; at 3.7 µM -34% | [11]; [17] 0% | [11]; at 11.0 µM 9% | [11]; at 33.0 µM 18% | [11]; [18] 23% | [11]; at 50.0 µM 36.4% | [11]; at 100.0 µM 41% | [12]; at 1.2 µM -8% | [12]; at 3.7 µM -8% | [12]; at 11.0 µM -7% | [12]; at 33.0 µM 22% | [12]; at 100.0 µM 46% | [13]; at 1.2 µM -53% | [13]; at 3.7 µM -38% | [13]; at 11.0 µM -9% | [13]; at 33.0 µM 34% | [13]; at 100.0 µM 60% | [14]; at 1.2 µM -9% | [14]; at 3.7 µM -10% | [14]; at 11.0 µM 23% | [14]; at 33.0 µM 40% | [15]; [17] 14% | [15]; [18] 35% | [15]; at 50.0 µM 20.1% | [16]; at 1.2 µM 37% | [16]; at 3.7 µM 47% | [16]; at 11.0 µM 50% | [16]; at 33.0 µM 46% | [16]; at 100.0 µM 67%
active: [5]; [18] 94% | [6]; [18] 94% | [14]; at 100.0 µM 71%
